Assay results published in PubChem BioAssay AID1211 (NMMLSC, 2008).
Activity calls are given as the source filed them. No rule for the calls is given here.

Biological target: Estrogen receptor (Homo sapiens) (UniProt P03372)
Experiment: ERalpha ligand binders by competition, primary screen, cell-based, Cos7 ERalpha-GFP, flow cytometry (AID 1211);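 also: 0% = DMSO vehicle wells and 100% = no E2-Alexa633 signal left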
Conditions: fluorescent ligand competition, at 10 µM, stronger effect = higher value

Sequence of Estrogen receptor (Homo sapiens) (P03372 whole entry, looked up): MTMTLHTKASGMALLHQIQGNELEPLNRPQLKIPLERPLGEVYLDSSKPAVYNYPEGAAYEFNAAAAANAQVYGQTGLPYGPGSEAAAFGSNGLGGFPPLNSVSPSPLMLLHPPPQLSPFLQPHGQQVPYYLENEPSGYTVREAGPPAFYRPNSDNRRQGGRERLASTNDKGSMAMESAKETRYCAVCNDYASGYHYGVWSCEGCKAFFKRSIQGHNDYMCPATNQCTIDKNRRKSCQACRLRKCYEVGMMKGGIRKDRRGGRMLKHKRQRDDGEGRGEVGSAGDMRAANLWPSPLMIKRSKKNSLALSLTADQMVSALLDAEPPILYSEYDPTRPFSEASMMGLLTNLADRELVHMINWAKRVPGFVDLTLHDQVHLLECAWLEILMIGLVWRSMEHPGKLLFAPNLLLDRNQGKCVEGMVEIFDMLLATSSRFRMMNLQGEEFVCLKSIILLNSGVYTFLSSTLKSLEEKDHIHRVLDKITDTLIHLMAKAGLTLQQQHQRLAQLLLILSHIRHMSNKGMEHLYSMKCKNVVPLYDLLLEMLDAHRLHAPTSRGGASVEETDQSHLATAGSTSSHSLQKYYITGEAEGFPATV

**Q.** How did the inhibition of ligand binding turn out when `CCOC(=O)N1CCN(c2ccc(O)cc2)CC1` was run?
**A.** 57% (inactive)

**Q.** How did the inhibition of ligand binding turn out when `O=C(Nc1ccc(O)cc1)C1CC=CCC1` (stereo not drawn) was run?
**A.** 6% (inactive)

**Q.** Which inhibition of ligand binding does the source give for `c1ccc(OCc2nnc3sc(C4COc5ccccc5O4)nn23)cc1` (stereo not drawn) here?
**A.** 0% (inactive)

**Q.** Which inhibition of ligand binding does the source give for `O=c1oc2ccccc2n1CCn1c2ccccc2c2nc3ccccc3nc21` here?
**A.** 27% (inactive)

**Q.** How did the inhibition of ligand binding turn out when `CCC(Sc1ncnc2sc(C)c(C)c12)C(=O)OC` (stereo not drawn) was run?
**A.** 38% (inactive)

**Q.** How did the inhibition of ligand binding turn out when `CCN1CCc2nc(NC(=O)Cc3ccc4c(c3)OCCO4)sc2C1` was run?
**A.** 36% (inactive)

**Q.** How did the inhibition of ligand binding turn out when `C/C(N)=C(/C#N)C(=O)CSc1nnc(COc2ccccc2Cl)o1` was run?
**A.** 20% (inactive)

**Q.** For `O=C(NCc1ccco1)c1cc2cc3ccc(Cl)cc3nc2o1`, which inhibition of ligand binding is on record?
**A.** 49% (inactive)

**Q.** How did the inhibition of ligand binding turn out when `O=C1NCCCC2c3cc(O)c4ccccc4c3OC12N1CCCCC1` (stereo not drawn) was run?
**A.** 25% (inactive)

**Q.** How did the inhibition of ligand binding turn out when `CCc1nc(N)nc(N)c1-c1ccc(Cl)cc1` was run?
**A.** 26% (inactive)

**Q.** With `Cc1oc2cc(O)ccc2c(=O)c1Oc1ccccc1` as the molecule, how does the inhibition of ligand binding read?
**A.** 58% (active)

**Q.** `Oc1ccc(-c2cn3c(n2)SCC3)cc1` was tested. Which inhibition of ligand binding did it give?
**A.** 37% (inactive)

**Q.** `Cc1ccc(-c2cc(C(=O)NCc3ccco3)c3ccccc3n2)o1` was tested. Which inhibition of ligand binding did it give?
**A.** 60% (inactive)

**Q.** For `O=C(O)C1Nc2c(C(=O)N3CCOCC3)cccc2C2C=CCC12` (stereo not drawn), which inhibition of ligand binding is on record?
**A.** 28% (inactive)

**Q.** `COc1ccc2[nH]c3c(c2c1)CCn1c-3nc2ccccc2c1=O` was tested. Which inhibition of ligand binding did it give?
**A.** 25% (inactive)

**Q.** How did the inhibition of ligand binding turn out when `CSc1ccc(S(=O)(=O)Nc2cccc(F)c2)cc1` was run?
**A.** 45% (inactive)

**Q.** For `COc1ccc2c(c1)c(=O)oc1cc3oc(C)c(C)c3cc12`, which inhibition of ligand binding is on record?
**A.** 3% (inactive)

**Q.** How did the inhibition of ligand binding turn out when `O=C1C2CC=C(Cl)CC2C(=O)N1CCCCCCN1C(=O)C2CC=C(Cl)CC2C1=O` (stereo not drawn) was run?
**A.** 36% (inactive)

**Q.** For `O=C(Cc1cccs1)Nc1ccc(S(=O)(=O)N2CCCCC2)cc1`, which inhibition of ligand binding is on record?
**A.** 32% (inactive)

**Q.** With `COc1ccc(Cn2c(=O)[nH]c3cc(C(=O)NCc4ccc5c(c4)OCO5)ccc3c2=O)cc1` as the molecule, how does the inhibition of ligand binding read?
**A.** 23% (inactive)

**Q.** With `COc1cc2c(cc1OC)C(Cc1ccc(O)cc1)NCC2` (stereo not drawn) as the molecule, how does the inhibition of ligand binding read?
**A.** 26% (inactive)

**Q.** How did the inhibition of ligand binding turn out when `Cc1oc(-c2ccc(Cl)cc2)cc1-c1nn2c(-c3ccoc3C)nnc2s1` was run?
**A.** 68% (active)

**Q.** Which inhibition of ligand binding does the source give for `COC(=O)c1ccccc1NC(=O)c1noc2c1CCC2` here?
**A.** 25% (inactive)

**Q.** `O=C(CSc1nnc(-c2ccc(OC(F)F)cc2)o1)NC(=O)NCc1ccco1` was tested. Which inhibition of ligand binding did it give?
**A.** 34% (inactive)

**Q.** Which inhibition of ligand binding does the source give for `N=c1c(C(=O)NCc2ccc(F)cc2)cc2c(=O)n3ccccc3nc2n1Cc1cccnc1` here?
**A.** 44% (inactive)

**Q.** `CCOc1[nH]c(/N=C/c2ccco2)c(C#N)c1C#N` was tested. Which inhibition of ligand binding did it give?
**A.** 21% (inactive)

**Q.** Which inhibition of ligand binding does the source give for `Cc1ccc(C(=O)ONc2ccc(N=NC(=O)c3ccccc3O)cc2)cc1` here?
**A.** 39% (inactive)

**Q.** `Oc1c(C=Nc2cccc3cccnc23)sc2ccccc12` was tested. Which inhibition of ligand binding did it give?
**A.** 40% (inactive)

**Q.** Which inhibition of ligand binding does the source give for `COc1ccccc1NC(=O)c1ccccc1NC(=O)c1cc(Cl)ccc1NC(=O)c1ccco1` here?
**A.** 32% (inactive)

**Q.** `COc1ccc(C2Nc3ccccc3C(=O)N2c2ccc(Cl)cc2)cc1Cn1cc([N+](=O)[O-])cn1` (stereo not drawn) was tested. Which inhibition of ligand binding did it give?
**A.** 29% (inactive)

**Q.** How did the inhibition of ligand binding turn out when `COc1cc(-c2nc3ccc4ccccc4c3c3c2CCC3)ccc1O` was run?
**A.** 46% (active)

**Q.** `COc1cc(C2Nc3c(F)cccc3C3C=CCC32)cc(Br)c1OC` (stereo not drawn) was tested. Which inhibition of ligand binding did it give?
**A.** 10% (inactive)

**Q.** Which inhibition of ligand binding does the source give for `O=C(NCCN1CCOCC1)c1cnn2c(-c3ccccc3)cc(-c3ccccc3)nc12` here?
**A.** 0% (inactive)

**Q.** `Nc1ccc(-n2cnc3cc([N+](=O)[O-])ccc32)cc1` was tested. Which inhibition of ligand binding did it give?
**A.** 41% (active)

**Q.** How did the inhibition of ligand binding turn out when `CC(Oc1ccc(Cl)cc1Cl)C(=O)Nc1ccc2oc(-c3ccncc3)nc2c1` (stereo not drawn) was run?
**A.** 48% (inactive)

**Q.** With `Oc1ccc(-c2cn3c(n2)SCC3)cc1O` as the molecule, how does the inhibition of ligand binding read?
**A.** 19% (inactive)

**Q.** `CC(=O)Nc1ccc2[nH]c(C)cc(=O)c2c1` was tested. Which inhibition of ligand binding did it give?
**A.** 27% (inactive)

**Q.** `O=S(=O)(NCc1csc(-c2cccnc2)n1)c1cccs1` was tested. Which inhibition of ligand binding did it give?
**A.** 22% (inactive)

**Q.** For `Clc1ccc(Sc2cc(N3CCOCC3)nc(-c3ccccc3)n2)cc1`, which inhibition of ligand binding is on record?
**A.** 41% (inactive)

Same assay, conditions: fluorescent ligand competition, binding inhibition, at 0.1 µM, stronger effect = higher value

**Q.** `CCOC(=O)N1CCN(c2ccc(O)cc2)CC1` was tested. Which inhibition of ligand binding did it give?
**A.** 56%

**Q.** `O=C(Nc1ccc(O)cc1)C1CC=CCC1` (stereo not drawn) was tested. Which inhibition of ligand binding did it give?
**A.** 9%

**Q.** With `c1ccc(OCc2nnc3sc(C4COc5ccccc5O4)nn23)cc1` (stereo not drawn) as the molecule, how does the inhibition of ligand binding read?
**A.** 5%

**Q.** Which inhibition of ligand binding does the source give for `O=c1oc2ccccc2n1CCn1c2ccccc2c2nc3ccccc3nc21` here?
**A.** 28%

**Q.** How did the inhibition of ligand binding turn out when `CCC(Sc1ncnc2sc(C)c(C)c12)C(=O)OC` (stereo not drawn) was run?
**A.** 30%

**Q.** `CCN1CCc2nc(NC(=O)Cc3ccc4c(c3)OCCO4)sc2C1` was tested. Which inhibition of ligand binding did it give?
**A.** 31%

**Q.** With `C/C(N)=C(/C#N)C(=O)CSc1nnc(COc2ccccc2Cl)o1` as the molecule, how does the inhibition of ligand binding read?
**A.** 8%

**Q.** For `O=C(NCc1ccco1)c1cc2cc3ccc(Cl)cc3nc2o1`, which inhibition of ligand binding is on record?
**A.** 30%

**Q.** For `O=C1NCCCC2c3cc(O)c4ccccc4c3OC12N1CCCCC1` (stereo not drawn), which inhibition of ligand binding is on record?
**A.** 23%

**Q.** `CCc1nc(N)nc(N)c1-c1ccc(Cl)cc1` was tested. Which inhibition of ligand binding did it give?
**A.** 25%

**Q.** Which inhibition of ligand binding does the source give for `Cc1oc2cc(O)ccc2c(=O)c1Oc1ccccc1` here?
**A.** 93%

**Q.** Which inhibition of ligand binding does the source give for `Oc1ccc(-c2cn3c(n2)SCC3)cc1` here?
**A.** 22%

**Q.** For `Cc1ccc(-c2cc(C(=O)NCc3ccco3)c3ccccc3n2)o1`, which inhibition of ligand binding is on record?
**A.** 58%

**Q.** With `O=C(O)C1Nc2c(C(=O)N3CCOCC3)cccc2C2C=CCC12` (stereo not drawn) as the molecule, how does the inhibition of ligand binding read?
**A.** 15%

**Q.** How did the inhibition of ligand binding turn out when `COc1ccc2[nH]c3c(c2c1)CCn1c-3nc2ccccc2c1=O` was run?
**A.** 36%

**Q.** `CSc1ccc(S(=O)(=O)Nc2cccc(F)c2)cc1` was tested. Which inhibition of ligand binding did it give?
**A.** 54%

**Q.** `COc1ccc2c(c1)c(=O)oc1cc3oc(C)c(C)c3cc12` was tested. Which inhibition of ligand binding did it give?
**A.** 16%

**Q.** `O=C1C2CC=C(Cl)CC2C(=O)N1CCCCCCN1C(=O)C2CC=C(Cl)CC2C1=O` (stereo not drawn) was tested. Which inhibition of ligand binding did it give?
**A.** 34%

**Q.** How did the inhibition of ligand binding turn out when `O=C(Cc1cccs1)Nc1ccc(S(=O)(=O)N2CCCCC2)cc1` was run?
**A.** 22%

**Q.** `COc1ccc(Cn2c(=O)[nH]c3cc(C(=O)NCc4ccc5c(c4)OCO5)ccc3c2=O)cc1` was tested. Which inhibition of ligand binding did it give?
**A.** 53%

**Q.** How did the inhibition of ligand binding turn out when `COc1cc2c(cc1OC)C(Cc1ccc(O)cc1)NCC2` (stereo not drawn) was run?
**A.** 32%

**Q.** With `Cc1oc(-c2ccc(Cl)cc2)cc1-c1nn2c(-c3ccoc3C)nnc2s1` as the molecule, how does the inhibition of ligand binding read?
**A.** 34%

**Q.** For `COC(=O)c1ccccc1NC(=O)c1noc2c1CCC2`, which inhibition of ligand binding is on record?
**A.** 21%

**Q.** For `O=C(CSc1nnc(-c2ccc(OC(F)F)cc2)o1)NC(=O)NCc1ccco1`, which inhibition of ligand binding is on record?
**A.** 26%

**Q.** Which inhibition of ligand binding does the source give for `N=c1c(C(=O)NCc2ccc(F)cc2)cc2c(=O)n3ccccc3nc2n1Cc1cccnc1` here?
**A.** 26%

**Q.** With `CCOc1[nH]c(/N=C/c2ccco2)c(C#N)c1C#N` as the molecule, how does the inhibition of ligand binding read?
**A.** 9%

**Q.** For `Cc1ccc(C(=O)ONc2ccc(N=NC(=O)c3ccccc3O)cc2)cc1`, which inhibition of ligand binding is on record?
**A.** 37%

**Q.** With `Oc1c(C=Nc2cccc3cccnc23)sc2ccccc12` as the molecule, how does the inhibition of ligand binding read?
**A.** 21%

**Q.** With `COc1ccccc1NC(=O)c1ccccc1NC(=O)c1cc(Cl)ccc1NC(=O)c1ccco1` as the molecule, how does the inhibition of ligand binding read?
**A.** 3%

**Q.** `COc1ccc(C2Nc3ccccc3C(=O)N2c2ccc(Cl)cc2)cc1Cn1cc([N+](=O)[O-])cn1` (stereo not drawn) was tested. Which inhibition of ligand binding did it give?
**A.** 49%

**Q.** `COc1cc(-c2nc3ccc4ccccc4c3c3c2CCC3)ccc1O` was tested. Which inhibition of ligand binding did it give?
**A.** 87%

**Q.** `COc1cc(C2Nc3c(F)cccc3C3C=CCC32)cc(Br)c1OC` (stereo not drawn) was tested. Which inhibition of ligand binding did it give?
**A.** 20%

**Q.** How did the inhibition of ligand binding turn out when `O=C(NCCN1CCOCC1)c1cnn2c(-c3ccccc3)cc(-c3ccccc3)nc12` was run?
**A.** 8%

**Q.** `Nc1ccc(-n2cnc3cc([N+](=O)[O-])ccc32)cc1` was tested. Which inhibition of ligand binding did it give?
**A.** 66%

**Q.** Which inhibition of ligand binding does the source give for `CC(Oc1ccc(Cl)cc1Cl)C(=O)Nc1ccc2oc(-c3ccncc3)nc2c1` (stereo not drawn) here?
**A.** 40%

**Q.** `Oc1ccc(-c2cn3c(n2)SCC3)cc1O` was tested. Which inhibition of ligand binding did it give?
**A.** 28%

**Q.** Which inhibition of ligand binding does the source give for `CC(=O)Nc1ccc2[nH]c(C)cc(=O)c2c1` here?
**A.** 19%

**Q.** `O=S(=O)(NCc1csc(-c2cccnc2)n1)c1cccs1` was tested. Which inhibition of ligand binding did it give?
**A.** 5%

**Q.** `Clc1ccc(Sc2cc(N3CCOCC3)nc(-c3ccccc3)n2)cc1` was tested. Which inhibition of ligand binding did it give?
**A.** 25%
